We go through five compounds from PubChem BioAssay (NCATS).

Assay [1] concerns the target Guanine nucleotide-binding protein G(i) subunit alpha-1 (Homo sapiens) (UniProt P63096). Nature of the assay: qHTS Assay for Inhibitors of RGS12 GoLoco Motif Activity (Green Fluorophore) (AID 879).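 Note: 0% = labeled peptide with Gαi1 and full inhibition = labeled peptide alone without protein; negative values mean loss of peptide binding seen as reduced polarization.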 An outline of the steps: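 A drop in FITC polarization marked displacement of the FITC-tagged RGS12 GoLoco peptide (10 nM) from Gαi1 (50 nM). Compounds were incubated 10 min at room temperature in Tris pH 7.5 buffer containing 150 mM NaCl, 0.1 mM GDP and 0.05% NP40; unlabeled peptide titration served as control.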
A general note: Quantitative high-throughput screening tests each substance at several concentrations.

The target of assay [2] is Pyruvate kinase (Leishmania mexicana) (UniProt Q27686). Nature of the assay: qHTS Validation Assay for Inhibitors of Leishmania Mexicana Pyruvate Kinase (AID 945).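 Note: 0% = DMSO only neutral control wells.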 The method, boiled down: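 Read-out: luminescence from PKLight stop/detection reagent, data normalized to DMSO. Reaction: 0.2 nM E451W LmPYK, 0.5 mM PEP, 0.1 mM ADP, pH 7.2, 1 h room temperature.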
Assay [3] deals with Pyruvate kinase PKM (Homo sapiens) (UniProt P14618). Nature of the assay: qHTS Assay for Activators of Human Muscle Pyruvate Kinase (AID 954; active = well fitted curve in the direction sought with a large enough effect, not every such curve was filed as active;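 note: 0% = uninhibited enzyme and -100% = no enzyme or full thiadiazolimine inhibition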). An outline of the steps: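 Compound pinned into substrate mix (0.5 mM PEP, 0.1 mM ADP), then 0.1 nM PKM2 added; 1 h, RT. Stop/detection luciferase reagent added, luminescence read. Normalized to no-inhibition and no-enzyme or reference-inhibitor controls.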

The target of assay [4] is Alpha-galactosidase A (Homo sapiens) (UniProt P06280). Nature of the assay: Counterscreen for Glucocerebrosidase Inhibitors: qHTS Assay for Human alpha-Galactosidase at pH 4.5 (AID 992). Note: 0% is about no effect. An outline of the steps:
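Steps: enzyme (2 nM final), then compound across 0.7 nM to 77 uM, then 80 uM fluorogenic galactopyranoside substrate; incubate 20 min at room temperature; quench at pH 10; measure fluorescence at 365/440 nm.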
Background: A counterscreen serves to expose hits that act by an unwanted route or on another target.

The target of assay [5] is alpha-glucosidase (Oryza sativa, rice) (UniProt Q653V4). Nature of the assay: Counterscreen for Glucocerebrosidase Inhibitors: qHTS Assay for Rice alpha-Glucosidase at pH 5.0 (AID 997).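 Note: 0% = full activity with enzyme and -100% = basal without enzyme.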 An outline of the steps: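 Endpoint fluorogenic assay at pH 5.0: compounds (0.7 nM to 77 uM) titrated against 4 nM rice enzyme and 400 uM 4-MU-alpha-glucoside for 20 min at room temperature; NaOH/glycine stop, read ex 365/em 440 nm, Hill-fitted AC50.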

Assay [6] in a line: Cell Viability - HUV-EC-C (AID 542).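 Note: cells exposed to compound for 40 hours; % is set by controls: 0 for no effect and ±100 for the full control effect; nearly all actives have a fitted effect of over 35% in size.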 The method, boiled down: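 Concentration-dependent ATP loss in HUV-EC-C cells is the measure. Exposure lasts 40 hr at 37 °C; luminescence follows CellTiter-Glo addition, and Hill fits give AC50.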
A short description of assay [7]: Cell Viability - Mesenchymal (AID 546).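 Note: cells exposed to compound for 40 hours before reading; 0% = DMSO only and -100% = 100 µM tamoxifen.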 The method, boiled down:
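Human renal mesenchymal cells (glomerulus-derived), 1000 cells/well, 5 hr 37 °C pre-incubation; compound 40 hr, 37 °C; CellTiter-Glo, 20 min RT; luminescence; AC50 via Hill equation.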

Assay [8] can be described thus: Cellular Toxicity (caspase-3) HepG2 (AID 654).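 Note: cells exposed to compound for 16 hours before reading; 0% = DMSO alone and 100% = caspase signal from 100 µM tamoxifen.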 An outline of the steps:
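Concentration-response AC50 values reflect caspase-3/7 induction in HepG2 cells after 16 hours of compound exposure, quantified by luminescence from liberated aminoluciferin and referenced to 100 uM tamoxifen as full stimulation.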

A short description of assay [9]: Cellular Toxicity (caspase-3) HUV-EC-C (AID 656).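 Note: 0% = DMSO basal and 100% = 100 µM tamoxifen.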 The method, boiled down:
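HUV-EC-C cells (1000/well) in complete medium, compound-treated 16 h at 37 °C; caspase-3/7 activity read by Caspase-Glo 3/7 luminescence. Normalized to DMSO (basal) and 100 uM tamoxifen (100%); AC50 from Hill-equation concentration-response fits.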

Assay [10] can be described thus: Cellular Toxicity (caspase-3) BJ (AID 658).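 Note: 0% = DMSO basal and 100% = 10 µM staurosporine.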 The method, boiled down:
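qHTS, BJ fibroblasts, 1000 cells/well; 5 hr preincubation, 16 hr compound, 37 °C; Caspase-Glo 3/7 reagent, 1 hr RT; luminescence. DMSO = 0%, 10 uM staurosporine = 100%. Hill-equation AC50.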

Assay [11] in a line: Cellular Toxicity (caspase-3) MRC-5 (AID 659).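 Note: 0% = DMSO basal and 100% = 10 µM staurosporine.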 The method, boiled down:
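MRC-5 fibroblasts, 1500/well; 16 h cpd, 37 °C; Caspase-Glo 3/7, 1 h RT; lumi read. Norm: DMSO = 0%, 10 uM staurosporine = 100%. Hill-fit AC50 from qHTS conc-response.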

Assay [12] in a line: Confirmation and Secondary Assay for Modulators of Hemoglobin Beta Chain Splicing at IVS2 654 locus (AID 910).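 Note: HeLa cells stably carrying EGFP split by mutant beta-globin IVS2-654 intron; % of control where 0% means no effect.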 An outline of the steps:
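HeLa cells stably expressing EGFP interrupted by β-globin IVS2-654 intron, seeded overnight in Opti-MEM/2% FCS, then treated 2 days at 37 °C. Restored splicing read as total peak GFP intensity per well by laser scanning cytometry (488 nm excitation, 500–520 nm emission); 500 nM antisense PNA as control.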

A short description of assay [13]: Confirmation and Secondary Assay for Modulators of Hemoglobin Beta Chain Splicing at IVS2 705 locus (AID 930).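 Note: HeLa cells stably expressing the EGFP-705 splicing reporter; GFP fluorescence per well restored by corrected splicing of the IVS2-705 intron in EGFP; series mostly up to about 46 µM; % of control where 0% means no effect.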 The method, boiled down: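 Secondary splice-site specificity test uses HeLa expressing CMV-driven EGFP interrupted by IVS2-705; cells were treated 2 days at 37C with 500 nM antisense PNA as positive control.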
A short description of assay [14]: qHTS Assay for Identification of Small Molecule Inducers of Hypoxia Response (AID 2120; active = well fitted curve in the direction sought with a large enough effect in the signal ratio, with a control signal flat, not every such curve was filed as active; the % refers to the signal ratio; note: 0% is about no effect). An outline of the steps: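 HRE-bla ME-180, 2500 cells/well, 0.5% dialyzed FBS medium; cpd titration, 17 h 37 degrees C; CCF4 2.5 h RT; Ex 405, Em 460/530 ratio -> %Activity, AC50.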
Assay [15] in a line: qHTS assay for small molecule antagonists of retinoid X receptor alpha signaling (AID 588546).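 Note: cells stimulated with 9-cis-retinoic acid as agonist; % is set by controls: 0 for no effect and ±100 for the full control effect.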 Conditions: HEK293T RXRa-UAS-bla, beta-lactamase ratio, antagonist mode; measured here: W530 green channel, cytotoxicity proxy. The method, boiled down:
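Beta-lactamase reporter inhibition, read as CCF4 fluorescence ratio (ex 405, em 460/530 nm) after 2 h at RT. HEK293T UAS-bla cells, 2500/well, were stimulated with 9-cis-RA at 500 or 100 nM final alongside test compound for 18 h at 37 C.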

The target of assay [16] is Thyroid hormone receptor beta (Homo sapiens) (UniProt P10828). Nature of the assay: qHTS assay for small molecule antagonists of thyroid hormone receptor beta signaling (AID 588547; active = well fitted inhibition curve with a large enough effect in the signal ratio, with a control signal flat, not every such curve was filed as active; the % refers to the signal ratio;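 note: cells stimulated with 0.4 nM T3 agonist during compound exposure; series mostly up to about 77 µM; % is set by controls: 0 for no effect and ±100 for the full control effect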). The note with it: TR-UAS-bla HEK293, beta-lactamase ratio, antagonist mode, 18 h. The method, boiled down: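 TR-UAS-bla GripTite HEK293 cells in 2% charcoal/dextran FBS medium; compounds 0.59 nM to 92 uM with T3 at 0.4nM final, 18 h at 37 C. Beta-lactamase read by CCF4 fluorescence (460/530 nm); Hill fits gave IC50 and efficacy.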

Assay [17] can be described thus: qHTS assay for small molecule agonists of the antioxidant response element (ARE) signaling pathway (AID 651741; active = well fitted activation curve with a large enough effect in the signal ratio; the % refers to the signal ratio; note: potency is the fitted concentration of half-maximal effect; for activation: % of control where 0% means no effect). The method, boiled down:
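HepG2 ARE-bla reporter cells, 2,000/well; 5 h settle at 37 C/5% CO2; compound pin transfer (23 nL, DMSO); 16 h at 37 C; LiveBLAzer B/G FRET substrate, 2 h RT; fluorescence intensity read.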

Assay [18] in a line: qHTS assay for small molecule activators of the nuclear factor-kappa B (NF-kB) signaling pathway (AID 651749; active = well fitted activation curve with a large enough effect in the signal ratio; the % refers to the signal ratio; note: series mostly up to about 77 µM; % of control where 0% means no effect). The note with it: NF-kB-bla ME-180 cells, beta-lactamase FRET ratio, 16 h; activation: stronger effect = higher value. An outline of the steps:
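NF-kB-bla ME-180 cells, 2,000/well; 23 nL compound or DMSO pinned; 16 hr, 37C/5% CO2; beta-lactamase FRET read-out.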

Assay [19] addresses Tumor necrosis factor (Homo sapiens) (UniProt P01375). Kind of assay: qHTS assay to identify small molecules that stimulate Tumor Necrosis Factor-alpha (TNF-alpha) secretion (AID 651757; active = well fitted curve in the direction sought with a large enough effect in the signal ratio; the % refers to the signal ratio; note: 0% is about no effect). The method, boiled down:
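Using 3000 THP-1 cells per well, compounds and controls were applied for 17 hrs at 37 C. Detection followed with two labeled anti-TNF-alpha antibodies (cryptate donor, XL665 acceptor) for 3 hr at room temperature, measured by TR-FRET.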

The nature of assay [20]: qHTS assay for cell viability of HEK293 cells (AID 743288). Note: % is set by controls: 0 for no effect and ±100 for the full control effect; nearly all actives have a fitted effect of over 50% in size. Conditions: ATP luminescence (CellTiter-Glo), 18 h; max response: stronger effect = lower value. An outline of the steps: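 Steps: plate 2,000 parental HEK293 cells per well; incubate ≥5 h, 37 C; add compounds in DMSO; incubate 18 h, 37 C; add CellTiter-Glo; wait 30 min at room temperature; read luminescence.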

Results filed as inconclusive are left out. Active and inactive are the calls of the source. Unless noted, calls come from the whole dose curve; as a rule, active = well fitted curve in the direction sought with a large enough effect; inconclusive = small, poorly fitted or top-dose-only effect, or another doubt; inactive = no such curve, though single readings can be large; an effect the other way counts as inactive or inconclusive.

Alpha-galactosidase A (Homo sapiens), sequence (P06280 whole entry, looked up): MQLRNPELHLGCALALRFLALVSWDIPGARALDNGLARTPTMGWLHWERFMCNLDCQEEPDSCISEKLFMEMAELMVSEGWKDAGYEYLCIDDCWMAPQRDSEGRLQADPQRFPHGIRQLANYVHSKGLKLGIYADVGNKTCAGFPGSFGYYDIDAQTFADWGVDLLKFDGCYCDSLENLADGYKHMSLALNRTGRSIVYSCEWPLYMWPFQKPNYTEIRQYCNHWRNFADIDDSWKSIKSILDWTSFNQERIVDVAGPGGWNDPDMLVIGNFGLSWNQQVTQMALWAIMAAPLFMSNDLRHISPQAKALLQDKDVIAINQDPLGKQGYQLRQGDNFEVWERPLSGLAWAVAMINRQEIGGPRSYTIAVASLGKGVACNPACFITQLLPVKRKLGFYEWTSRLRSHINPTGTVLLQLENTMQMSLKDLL
Guanine nucleotide-binding protein G(i) subunit alpha-1 (Homo sapiens), sequence (P63096 whole entry, looked up): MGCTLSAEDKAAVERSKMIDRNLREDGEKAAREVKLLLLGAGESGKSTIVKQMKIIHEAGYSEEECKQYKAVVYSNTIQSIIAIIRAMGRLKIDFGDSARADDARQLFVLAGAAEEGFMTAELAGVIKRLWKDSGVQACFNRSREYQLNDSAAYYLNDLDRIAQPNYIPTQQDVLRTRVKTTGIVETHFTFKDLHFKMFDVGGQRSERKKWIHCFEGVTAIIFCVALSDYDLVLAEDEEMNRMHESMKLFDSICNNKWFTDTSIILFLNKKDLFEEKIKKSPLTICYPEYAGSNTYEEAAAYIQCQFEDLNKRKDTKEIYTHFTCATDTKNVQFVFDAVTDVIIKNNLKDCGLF
Pyruvate kinase PKM (Homo sapiens), sequence (P14618 whole entry, looked up): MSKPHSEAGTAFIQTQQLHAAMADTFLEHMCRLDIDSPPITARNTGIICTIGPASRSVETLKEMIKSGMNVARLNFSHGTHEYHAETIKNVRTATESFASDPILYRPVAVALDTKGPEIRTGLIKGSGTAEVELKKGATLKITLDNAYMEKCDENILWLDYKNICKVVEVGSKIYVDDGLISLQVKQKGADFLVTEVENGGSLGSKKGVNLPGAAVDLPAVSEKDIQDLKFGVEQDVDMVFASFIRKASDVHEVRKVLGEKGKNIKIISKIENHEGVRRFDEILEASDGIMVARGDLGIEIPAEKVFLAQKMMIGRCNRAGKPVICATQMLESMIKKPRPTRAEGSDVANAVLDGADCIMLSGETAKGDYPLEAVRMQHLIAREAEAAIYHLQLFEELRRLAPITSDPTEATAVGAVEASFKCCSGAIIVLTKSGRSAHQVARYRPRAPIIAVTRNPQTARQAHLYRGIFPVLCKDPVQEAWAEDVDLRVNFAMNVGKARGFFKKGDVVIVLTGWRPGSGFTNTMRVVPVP
Pyruvate kinase (Leishmania mexicana), sequence (Q27686 2-499 E452W): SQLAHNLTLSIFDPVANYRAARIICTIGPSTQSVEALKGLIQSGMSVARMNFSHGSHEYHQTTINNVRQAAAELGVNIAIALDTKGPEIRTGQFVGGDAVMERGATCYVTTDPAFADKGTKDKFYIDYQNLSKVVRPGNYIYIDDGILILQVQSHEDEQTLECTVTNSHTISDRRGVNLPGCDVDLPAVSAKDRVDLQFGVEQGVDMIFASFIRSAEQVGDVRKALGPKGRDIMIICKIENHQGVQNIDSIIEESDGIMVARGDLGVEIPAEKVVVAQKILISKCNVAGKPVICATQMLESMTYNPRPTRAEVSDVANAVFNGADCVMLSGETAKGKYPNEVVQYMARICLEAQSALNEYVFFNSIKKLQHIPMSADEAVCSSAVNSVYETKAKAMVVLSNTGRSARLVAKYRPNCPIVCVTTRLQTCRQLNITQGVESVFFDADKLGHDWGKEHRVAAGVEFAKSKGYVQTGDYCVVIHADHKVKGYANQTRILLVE
Tumor necrosis factor (Homo sapiens), sequence (P01375 whole entry, looked up): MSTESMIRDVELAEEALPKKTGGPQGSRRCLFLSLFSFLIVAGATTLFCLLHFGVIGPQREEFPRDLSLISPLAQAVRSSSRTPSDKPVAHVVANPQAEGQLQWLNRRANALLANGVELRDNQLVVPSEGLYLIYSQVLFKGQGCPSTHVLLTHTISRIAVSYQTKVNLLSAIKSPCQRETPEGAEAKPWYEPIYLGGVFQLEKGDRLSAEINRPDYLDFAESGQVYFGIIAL
Thyroid hormone receptor beta (Homo sapiens), sequence (P10828 whole entry, looked up): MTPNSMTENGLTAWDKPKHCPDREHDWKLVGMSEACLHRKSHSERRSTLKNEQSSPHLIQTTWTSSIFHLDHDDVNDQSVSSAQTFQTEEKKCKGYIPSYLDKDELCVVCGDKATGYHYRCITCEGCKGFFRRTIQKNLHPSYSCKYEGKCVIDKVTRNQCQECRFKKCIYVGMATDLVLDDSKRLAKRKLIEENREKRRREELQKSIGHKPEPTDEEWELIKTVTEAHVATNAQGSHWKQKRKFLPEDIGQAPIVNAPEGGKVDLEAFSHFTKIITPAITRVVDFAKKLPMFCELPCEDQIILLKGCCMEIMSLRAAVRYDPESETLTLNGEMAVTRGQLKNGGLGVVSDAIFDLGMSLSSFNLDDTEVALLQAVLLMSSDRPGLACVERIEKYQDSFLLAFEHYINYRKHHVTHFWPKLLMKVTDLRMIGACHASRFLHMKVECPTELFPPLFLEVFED

As to `CS(=N)(=O)CC[C@@H](N)C(=O)O` (some centres undefined), the result in assay [1], in assay [3], in [4] and in [5] was inactive. Besides, in [2], the Potency entry is “inactive”.
As to `C=CCc1ccc(OC)cc1`, the Potency entry in assay [6], in assay [12], in assay [13] and in [17] was “inactive” throughout. The compound was called inactive in assay [7], in assay [8], in assay [9], in assay [10], in [11] and in assay [14]. Also, in [19], the result was inactive. The figures for the max response in assay [15] and in assay [20] were -1.65% and 2.04% (inactive), respectively. In assay [16], the activity change % (negative = inhibition) is -7.69% (inactive). In addition, the activation in assay [18] was -0.38% (inactive).
On to `C#CCN(C)[C@@H](C)Cc1ccccc1`, for which the outcome in [1], in [3], in assay [4] and in assay [5] was inactive. Further, the Potency result in assay [2] was “inactive”.
Take `ClC1=C(Cl)C2(Cl)C3C4C=CC(C4)C3C1(Cl)C2(Cl)Cl` (centres undefined): the Potency entry in assay [6], in assay [12] and in assay [13] was “inactive” each time. Also, the outcome in assay [7], in [8], in assay [9], in [10], in [11] and in [14] was inactive. Also, the result in assay [19] was inactive. The max response in [15] is -0.359%; in assay [20], -24.9% (inactive). The activity change % (negative = inhibition) in assay [16] was -26.2% (inactive). In addition, in assay [17], the Potency was 66.8 µM (active).
For `COc1ccc(OC)c([C@H](O)[C@H](C)N)c1`, the result in [1], in assay [3], in assay [4] and in assay [5] was inactive. Also, in assay [2], the Potency result is “inactive”.
